In the library only some 11% were active in any assay of this set; here they are far more common.
VP16 counter = VP16 counterscreen qHTS for inhibitors of ROR gamma transcriptional activity; Potency, µM (doses to about 53.6 µM), usual class: inhibitors; Drosophila S2 Gal4-VP16 UAS-luciferase, luminescence, 20 h; actives 3.5% (n = 310,000); AID 2546, 2010;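 also: Gal4-VP16 expression switched on by copper sulfate through the metallothionein promoter; nearly all actives have a fitted effect of over 50% in size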
MCF10A rereplic = A quantitative high throughput screen for small molecules that induce DNA re-replication in MCF 10a normal breast cells. MCF 10A DNA re-replication, Hoechst nuclear intensity, 48 h. Potency, µM (series often up to 46.1 µM), hits mostly activators. actives 2.9% (n = 350,000). AID 624296, 2012; also: nearly all actives have a fitted effect of over 50% in size
IL-1B inflam inh = qHTS for Inhibitors of Inflammasome Signaling: IL-1-beta AlphaLISA Primary Screen; activity change, % at 57.5 µM; AID 743279, 2014; THP-1 LPS/ATP IL-1B secretion, AlphaLISA, 16 h; hits give low values; actives 4.7% (n = 360,000); in the data active = activity change below about -50%; inconclusive = mostly about -30% to -49%
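Secreted IL-1B measured by AlphaLISA bead assay after 16 h compound exposure of THP-1 cells; compounds (final up to 57.5 uM) added 1 h before LPS (250 ng/mL) and ATP (1.25 mM) stimulation; lower signal means less secretion.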
RORgamma inh = qHTS for inhibitors of ROR gamma transcriptional activity; Nuclear receptor ROR-gamma (Mus musculus), P51450; Drosophila S2 Gal4-RORgamma UAS-luciferase reporter, 20 h; Potency, µM (highest dose often 53.6 µM), usual class: inhibitors; actives 5.4% (n = 310,000); AID 2551, 2010; also: nearly all actives have a fitted effect of over 60% in size
Target sequence (P51450 whole entry, looked up, the tested form may be a part): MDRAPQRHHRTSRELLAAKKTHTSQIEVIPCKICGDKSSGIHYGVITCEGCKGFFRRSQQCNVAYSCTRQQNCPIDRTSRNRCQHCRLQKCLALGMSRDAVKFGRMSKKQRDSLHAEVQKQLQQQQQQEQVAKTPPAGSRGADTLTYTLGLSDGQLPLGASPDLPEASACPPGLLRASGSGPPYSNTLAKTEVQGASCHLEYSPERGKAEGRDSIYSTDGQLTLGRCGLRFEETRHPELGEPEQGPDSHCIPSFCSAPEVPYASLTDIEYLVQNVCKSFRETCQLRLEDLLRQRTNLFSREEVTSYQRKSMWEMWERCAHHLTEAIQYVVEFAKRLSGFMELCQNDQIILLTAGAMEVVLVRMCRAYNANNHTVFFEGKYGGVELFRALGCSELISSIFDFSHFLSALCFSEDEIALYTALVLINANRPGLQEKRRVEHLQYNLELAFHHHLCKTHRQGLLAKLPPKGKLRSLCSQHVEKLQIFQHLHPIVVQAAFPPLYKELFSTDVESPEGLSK
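Compounds are pin-transferred onto Drosophila Schneider cells expressing a copper-inducible Gal4–ROR gamma transactivation domain fusion. After 1 hr, copper sulfate is added to 700 uM final; luciferase is read 20 hr later.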
SW480 rereplic = A quantitative high throughput screen for small molecules that induce DNA re-replication in SW480 colon adenocarcinoma cells. SW480 DNA re-replication, Hoechst DNA content imaging, 48 h. Potency, µM (top dose mostly 46.1 µM), usual class: activators. actives 1.8% (n = 340,000); also: nearly all actives have a fitted effect of over 55% in size
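Per well, 250 cells were exposed to pinned compound for 48 hr. Nuclear DNA was visualised with Hoechst (40 min, 37 C) and total object intensity recorded by fluorescence scanning.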
A number is an active result; . = inactive; ? = inconclusive; / = no result given; ! = not active in a repeat; [ ] = another dose, or the depositor's remark. Unless noted, calls follow the shape of the dose curve; as a rule, active = well fitted curve in the direction sought with a large enough effect; inconclusive = small, poorly fitted or top-dose-only effect, or another doubt; inactive = no such curve, though single readings can be large; an effect the other way counts as inactive or inconclusive.

SMILES | VP16 counter | MCF10A rereplic | IL-1B inflam inh | RORgamma inh | SW480 rereplic
O=C(O)CCSc1nc2ccccc2s1 | . | . | . | 1.8µM | .
Cn1c(NCCN2CCCC2)nc2cc(-c3cccc(C(F)(F)F)c3)sc2c1=O | / | / | . | / | /
Cc1cc(NC(=O)Nc2cccc(Cl)c2)n(-c2ccccn2)n1 | . | ? | -73.2 | . | .
CC12CCC(C(S(=O)(=O)Nc3ccccc3)C1=O)C2(C)C (centres undefined) | / | . | . | / | .
CCc1ccc(NC(=O)C(=S)NC2CCCCC2)cc1 | . | ? | . | . | .
CCOC(=O)c1ccc(NC(=O)c2nc[nH]c2C(=O)N2CCc3ccccc3C2)cc1 | ? | . | . | 3.55µM | .
Cc1ccc(CNC(=O)[C@@H]2C[C@H]2[C@@H](NP(=O)(c2ccccc2)c2ccccc2)c2ccccc2)o1 | . | / | / | . | /
Cn1nc(C(=O)N2CCN(c3ccc(Cl)cc3)CC2)c2c1-c1ccccc1S(=O)(=O)C2 | . | . | -57.8 | . | .
CC(C)NC(=S)N/N=C/c1cccnc1 | . | . | . | ? | .
CCCNC(=O)c1cc(C2CCCN(C(=O)c3ccc(OC)cc3)C2)on1 (centres undefined) | / | / | . | / | /
CC(C)NC(=O)N(C)C[C@H]1OCCCC[C@H](C)Oc2ccc(NS(=O)(=O)c3ccccc3)cc2C(=O)N([C@H](C)CO)C[C@H]1C | / | / | . | / | /
O=C1Nc2cc(C(=O)NCCCN3CCOCC3)ccc2S/C1=C/c1cccc(Cl)c1 | . | 16µM | . | . | 15µM
CN(CC(=O)Nc1ccc(S(=O)(=O)N2CCCC2)cc1)Cc1c(F)cccc1Cl | . | . | -59.6 | . | .
CCOC(=O)C1=CCC(C(C)(C)C)N(S(=O)(=O)c2ccc(C)cc2)C1 (centres undefined) | / | / | . | / | /
c1ccc(N2CCN(c3nc4cc5c(cc4s3)OCCO5)CC2)cc1 | . | . | . | . | .
COc1ccccc1C(=O)NCCC(=O)Nc1nc2ccccc2[nH]1 | / | . | ? | / | .
CC1Cc2ccccc2N1C(=O)c1ccc2c(c1)OCO2 (centres undefined) | / | . | -64 | / | .
O=C(Nc1nc2ccccc2n1CCN1CCCC1)C1CCCCC1 | 10µM | . | . | 7.1µM | .
O=C(/C=C/c1ccc([N+](=O)[O-])cc1)Nc1ncc([N+](=O)[O-])s1 | 7.1µM | ? | -78 | ? | ?
COc1cccc(/C=N/NC(=O)c2ccc(-n3cnnn3)cc2)c1 | / | . | . | / | .
COc1cccc(C(=O)CC(=O)C(=O)Nc2cccc([N+](=O)[O-])c2C)c1 | ? | ? | -92 | 14µM | .
Cc1cccc(C(=O)NNC(=O)c2c(O)c3ccccc3n(C)c2=O)c1 | . | ? | . | . | .
COC(=O)CN1C(c2ccc(OC)cc2)=Nc2ccc(Cl)cc2C1c1ccccc1 (centres undefined) | . | . | -83.6 | ? | .
O=C(COc1ccc(Cl)cc1Cl)NCc1ccco1 | . | . | . | ? | .
CCCCC(=O)OCC(=O)C1(O)Cc2c(O)c3c(c(O)c2C(OC2CC(NC(=O)C(F)(F)F)C(O)C(C)O2)C1)C(=O)c1c(OC)cccc1C3=O (centres undefined) | / | . | ? | / | .
SMILES | VP16 counter | MCF10A rereplic | IL-1B inflam inh | RORgamma inh | SW480 rereplic
C=CC[C@@H]1/C=C(\C)C[C@H](C)C[C@H](OC)[C@H]2O[C@@](O)(C(=O)C(=O)N3CCCC[C@H]3C(=O)O[C@H](/C(C)=C/[C@@H]3CC[C@@H](O)[C@H](OC)C3)[C@H](C)[C@@H](O)CC1=O)[C@H](C)C[C@@H]2OC | . | . | / | ? | ?
Cc1ccc(S(=O)(=O)N(C)C[C@@H]2OCc3cn(nn3)CCCC(=O)N([C@H](C)CO)C[C@H]2C)cc1 | / | / | . | / | /
COc1cccc(C2=CC(c3cc(OC)ccc3OC)n3nnnc3N2)c1 (centres undefined) | . | ? | -77 | . | ?
Nc1nc(-c2ccc3ccccc3c2)cs1 | ? | . | -67.5 | . | .
Cc1ccc(-n2c(SCC(=O)N(C)C)nnc2-c2ccco2)cc1 | . | . | . | . | .
COc1cc(N=c2ssnc2Cl)c(OC)cc1Cl | 25µM | 21µM! | -88 | ? | ?
O=C(NC(=S)Nc1c(Cl)ccc2nsnc12)c1ccccc1F | . | . | . | 1.41µM | .
COc1ccc(-c2coc3c(C(=O)NCC4CCOCC4)cccc23)c(C)c1 | / | / | . | / | /
CC(C)c1ccc2c(c1)C1(NN=C(c3ccccc3)S1)C(=O)N2 (centres undefined) | 5.01µM | 1.3µM | . | 5.62µM | 8.2µM
Fc1ccc(Nc2nc(-c3cccnc3)nc3ccccc23)cc1 | . | / | / | . | /
COC(=O)CNC(=O)CSc1nc2sc(-c3ccccc3)cc2c(=O)n1-c1ccccc1 | / | . | -66.3 | / | .
Cc1ccc2c(Cl)cc(Cl)c(OCC(=O)N3CCOCC3)c2n1 | / | . | . | / | .
CCC(=O)NC(=S)Nc1cccc(C(C)=O)c1 | . | . | . | 11µM | .
O=C(NCC(=O)N1CCCC(C(F)(F)F)C1)c1ccccc1Br (centres undefined) | / | . | . | / | .
O=C(Nc1cccnc1)C1Cc2c(-c3ccc4c(c3)OCO4)ccnc2O1 (centres undefined) | / | / | -56.8 | / | /
COc1cccc(C(=O)N2CCC2(C)C(=O)NC(C)C)c1 (centres undefined) | / | / | . | / | /
C/C(=N\NC(=O)c1ccco1)c1ccc(NC(=O)c2cccs2)cc1 | . | . | . | ? | .
Cc1ccc(NC(=O)CNc2cccc(S(=O)(=O)N3CCCC3)c2)cc1F | / | . | -67 | / | .
O=C(Nc1ncnc2sc3c(c12)CCCCC3)c1ccc(F)cc1 | 12.6µM | . | . | 7.08µM | .
CC1=C(C(=O)N2CCCCCC2)CC(CC(=O)NCc2cccs2)C(=O)N1CCC1=CCCCC1 (centres undefined) | / | / | . | / | /
NC(=S)Nc1cc2ccccc2c2ccccc12 | ? | . | . | 11.2µM | .
CCOC(=O)C1=C(C)Nc2ccccc2N=C1NC(=O)c1oc2ccccc2c1COC | / | . | . | / | .
Cc1sc2ncnc(N3CCN(Cc4ccccc4)CC3)c2c1-c1ccc(F)cc1 | . | . | -54.8 | . | .
COc1ccccc1C(=O)CC(=O)C(=O)Nc1cccc([N+](=O)[O-])c1C | 13µM | . | . | 7.1µM | .
COc1ccc2c(c1)C1=C(CC2)C(c2ccc(C)cc2)NC(=S)N1 (centres undefined) | 2.82µM | ? | . | 0.708µM | .
SMILES | VP16 counter | MCF10A rereplic | IL-1B inflam inh | RORgamma inh | SW480 rereplic
O=C(c1ccc(C(F)(F)F)cc1)N1CCC(=O)N(C(COCc2ccc(C(F)(F)F)cc2)Cc2ccccc2)CC1 (centres undefined) | . | ? | -81.9 | . | ?
COCCCNC(=O)/C(C#N)=C/c1c(N2CCN(c3ccccc3)CC2)nc2ccccn2c1=O | . | 21µM | . | . | 9.2µM
COCCn1c(=O)c(-c2ccc(OC)cc2)nc2cnc(N3CCOCC3)nc21 | . | / | / | . | /
CC(Oc1cccc(Cl)c1)C(=O)Nc1cc(S(=O)(=O)N2CCOCC2)ccc1N1CCCCC1 (centres undefined) | / | 13µM | . | / | .
Cc1cc(-c2ccc([N+](=O)[O-])cc2)nc2ccccc12 | . | . | . | . | .
CCOc1ccc(/C=C/C(=O)N(CC)CC(=O)Nc2ccc3c(c2)OCCO3)cc1OCC | . | . | . | . | .
Cc1ccc(S(=O)(=O)N2C[C@H]3C(=O)C[C@@H](c4ccc(Cl)cc4)N(S(=O)(=O)c4ccc(C)cc4)[C@H]3C[C@H]2c2ccccc2)cc1 | / | / | . | / | /
CN1/C(=C/C2CC(=O)N(c3cccc4ccccc34)C2=O)C(C)(C)c2ccccc21 (centres undefined) | . | ? | . | . | 18µM
